p53 reactivation = mutant p53 re-activation in reporter cells | H1299 p53-A138V BP100-luciferase reporter, luminescence, 24 h | Potency, µM (series often up to 92.2 µM), inactives show top-dose activity change, positive = activation, most hits filed as activators | AID 504706 | 320,000 tested, 0.063% active; active = well fitted activation curve with a large enough effect; inconclusive = small, poorly fitted or top-dose-only effect; inactive = no such curve, though single readings can be large or run the other way; note: potency is the fitted concentration of half-maximal effect; % of control where 0% means no effect; nearly all actives have a fitted effect of over 45% in size
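p53-null H1299 cells stably carrying temperature-sensitive p53-A138V and a BP100-luciferase reporter were pinned with compounds (4-point, 1:5 series) and held 24 hrs at 37 deg C. Luminescence was read 10 min after detection reagent.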
KCNH2 3.1 block = blocks the human KCNH2 3.1 channel isoform. U2OS KCNH2 3.1, thallium flux FluxOr; hits give low values. activity change, % (tested at about 1.8 µM). 340,000 tested, 0.95% active. AID 720553;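 active = maximum activity change below -70%; inconclusive = maximum activity change from -70% to -50%; inactive = maximum activity change above -50%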;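 note: thallium influx rate constant from kinetic fluorescence after stimulation buffer; % is set by controls: 0 for no effect and ±100 for the full control effect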
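Virally transduced U2OS (3.1 isoform, 4 h infection in dark at RT) → overnight 37 C → FluxOr + Red40 in HBSS/HEPES, 45 min → stimulation buffer, 2 min kinetic read → rate constant vs DMSO controls.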
hERG WT inh = blocks the wildtype human KCNH2 potassium channel | activity change, % at 1.84 µM | U2OS, BacMam KCNH2, thallium flux FluxOr; hits give low values | 340,000 tested, 0.37% active;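 active = maximum activity change below -70%; inconclusive = maximum activity change between -70% and -50%; inactive = maximum activity change above -50%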; note: % is set by controls: 0 for no effect and ±100 for the full control effect
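U2OS cells were transduced with wild-type KCNH2 virus (2.03 x 10^8 / mL) for 4 h at room temperature, then cultured overnight at 37 C. Thallium flux was read with FluxOr dye. Rate constants were normalized to DMSO controls.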
ClpP mod = qHTS Assay for Activators of ClpP. purified B. subtilis ClpP, FRET peptide cleavage, 20 min. Potency, µM (series often up to 57.5 µM), for inactives: at the top dose activity change, negative = active. 340,000 tested, 1.9% active. AID 651965, 2013; active = well fitted falling curve with a large enough effect; inconclusive = small, poorly fitted or top-dose-only effect; inactive = no such curve, though single readings can be large or run the other way; note: potency is the fitted concentration of half-maximal effect; the source files actives as falling curves though it sought activators and does not explain the sign; nearly all actives have a fitted effect of over 65% in size
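Purified B. subtilis ClpP, 10 microg/mL final in Tris/HCl pH8 with KCl, BSA, glycerol and Tween-20, cleaved an Abz/nitrotyrosine-quenched decapeptide. Fluorescence (ex 320, em 430) was read at 0 and 20 min at room temperature. Delta was normalized to 5.8 microM ADEP and DMSO/no-enzyme controls.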
TRPV1 ag = agonists of human vanilloid receptor 1 (TRPV1) | AID 540275 | activation, % at 8.33 µM | TRPV1-expressing cells, Fluo-8 calcium influx, agonist mode | 320,000 tested, 0.19% active; in the data active = activation above about 80%; inconclusive = between about 30% and that limit; note: 0% is about no effect
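Cells expressing TRPV1 were dye-loaded with Fluo-8 and read kinetically: 10 s baseline, 3 min after compound (agonist portion), then 2 min after EC20 capsaicin (allosteric enhancer portion). Calcium-bound dye fluorescence at 480/520 nm.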
TRPV1 potentiator = enhances activation of the human vanilloid receptor TRPV1. Q8NER1. TRPV1-expressing cells, Fluo-8 calcium influx, capsaicin EC20 potentiation. potentiation, % at 8.33 µM. 320,000 tested, 0.02% active. AID 540277; in the data active = potentiation above about 80%; inconclusive = between about 30% and that limit; note: 0% is about no effect
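TRPV1-expressing cells were cultured overnight at 35.5C and loaded with Fluo-8 calcium dye for 40 to 90 min at room temperature. After a 10 s baseline, compound was added and calcium influx was read kinetically for 3 min (ex 480/em 520 nm).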
* hit, by the source's call; ? = inconclusive; / = not tested or not shown; ! = repeats disagree. Sampled rows, rich in hits. Any-hit rate of the full collection: about 2.6%.

SMILES	p53 reactivation	KCNH2 3.1 block	hERG WT inh	ClpP mod	TRPV1 ag	TRPV1 potentiator
Fc1ccc(/C=C/c2nccc3ccccc23)cc1	/	/	/	2%	/	/
Nc1nc(-c2ccco2)nn1S(=O)(=O)c1ccccc1	0%	-12	-10	/	-2	1
CCOc1ccc(S(=O)(=O)N2CCC(C(=O)OC(C)C(=O)NC3CCCCC3C)CC2)cc1 (stereo not drawn)	5%	-144*	-203*	-11%	1	-5
Cc1nn(C)c(C(=O)NNC(=S)NCc2ccco2)c1Cl	5%	4	6	1%	-4	-11
Cc1ccc(S(=O)(=O)Nc2ccc3c(c2)nc(CCN2CCN(c4ccccn4)CC2)n3C)cc1	13%	-96*	-41	-1%	1	22
CN(C)c1ccc(C=Nc2cnc3ccccc3c2)cc1	/	/	/	4%	/	/
CCCCOc1ccc(C(=O)N/C(=C/C=C/c2ccccc2)C(=O)NCCCO)cc1	2%	-7	-1	/	17	-12
COC(=O)c1cc(COc2ccc3c4c(c(=O)oc3c2)CCCC4)c(C)o1	-1%	6	2	-15%	-3	1
CCOc1ccc(NC(=O)CN(C)C(=O)c2cc(-c3ccc(OC)cc3)nc3ccccc23)cc1OCC	-11%	-8	5	32µM*	0	24
CCOc1ccc(NC(=O)C2CCCN(S(=O)(=O)c3ccc(Br)s3)C2)cc1 (stereo not drawn)	/	/	/	2%	/	/
Cc1ccc(NC(=O)Nc2c(C)n(C)n(-c3ccccc3)c2=O)c(Cl)c1	/	/	/	-1%	/	/
COc1cc(-c2n[nH]c(=O)o2)cc(OC)c1OC	-7%	9	-6	16µM*	-2	20
O=C(OCC(=O)N1CCCc2ccccc21)c1ccccc1NCCO	-3%	6	4	32µM*	2	9
Cn1cc(CN2CCC(n3nccc3NC(=O)c3ccccc3Cl)CC2)c2ccccc21	2%	-15	-79*	-5%	2	9
CCCOc1ccc(-c2c(=O)n(OCc3ccc([N+](=O)[O-])cc3)c3ccccc3[n+]2[O-])cc1	-8%	-5	-12	28µM*	3	6
CCOC(=O)N1CCN(Cc2nc(N)nc(Nc3ccc(OCC)cc3)n2)CC1	-11%	-86*	0	-2%	-3	7
O=C(CN1CCN(CC(=O)Nc2ccccc2Cl)CC1)Nc1ccc(F)c(F)c1	0%	-111*	?	-3%	15	-6
CCOC(=O)c1ccc(NC(=O)C(C)Sc2nc(=O)cc(N)n2CCc2ccccc2)cc1 (stereo not drawn)	/	/	/	-1%	/	/
Cc1ccc(NC(=O)CSCC(=O)Nc2nnc(C)s2)cc1	-2%	25	0	28µM*	0	-7
Cc1cc(N2CCOCC2)nc(N2CCOCC2)c1C#N	/	-8	-17	-2%	/	/
COc1ccc2sc(SCCCS(=O)(=O)O)[n+](CCCS(=O)(=O)[O-])c2c1	-5%	-203*	-156*	-1%	-1	-16
CC1=CC(C)(C)NC(=S)N1c1ccc(C)cc1C	-1%	10	-101*	-3%	2	-2
CCCN1C(=O)/C(=C/C=C2\N(CC)c3ccccc3C2(C)C)SC1=S	0%	-5	-91*	-1%	15	-2
O=C(Nc1ccnn1C1CCN(CCCC2CCCC2)CC1)c1ccccc1Cl	7%	-106*	-93*	1%	2	-6
COc1ccc(S(=O)(=O)NNC(=O)c2cccs2)cc1	2%	-104*	-2	-2%	-6	19
SMILES	p53 reactivation	KCNH2 3.1 block	hERG WT inh	ClpP mod	TRPV1 ag	TRPV1 potentiator
Cc1ccc(CN2CCC(C(=O)c3ccc(F)cc3)CC2)cc1	/	-75*	6	-1%	/	/
CCc1ccc(C(O)c2ncc(-c3cccc4ccccc34)[nH]2)cc1 (stereo not drawn)	/	/	/	5%	/	/
O=C(CBr)c1ccc(Oc2ccc(C(=O)C[n+]3cccc(Br)c3)cc2)cc1	/	/	/	1%	/	/
CC1=C(C(=O)N2CCCCCC2)CC(CC(=O)NCCN2CCOCC2)C(=O)N1CCC1=CCCCC1 (stereo not drawn)	/	/	/	1%	/	/
COc1cccc(/C=C/C(=O)Nc2ccc3nc(N4CCN(C)CC4)cc(C)c3c2)c1OC	/	/	/	-2%	/	/
COC(=O)C1=CN(CC2CCCO2)C=C(C(=O)OC)C1c1ccccc1C(F)(F)F (stereo not drawn)	-2%	-4	-4	32µM*	?	-18
CN1CCN(CCC(=O)Nc2ccccc2)CC1	-2%	10	5	-3%	-4	1
COc1ccc(C(C)(C)C)cc1NC(=O)CNc1cccc2ccccc12	13%	-24	26	11µM*	2	1
CC(=O)c1cn(N(C)c2ncc(C(F)(F)F)cc2Cl)c(=O)[nH]c1=O	-1%	4	3	/	-2	14
CCN1CCN(C(=O)Cn2c(-c3cccs3)cc3ccccc32)CC1	/	/	/	32µM*	/	/
CCN(C(=O)CCS(=O)(=O)c1ccc2c(c1)CCN2C(C)=O)c1cccc(C(F)(F)F)c1	/	/	/	0%	/	/
Cc1ccn2c(/C=N/OCc3cccc(F)c3)c(-c3ccc(Cl)cc3)nc2c1	-2%	-16	-4	25µM*	/	/
Cn1cc([N+](=O)[O-])c(C(=O)Nc2ccc3nc(-c4ccccc4)[nH]c3c2)n1	22µM*	-4	1	?	0	-2
O=S(=O)(Nc1ccc2oc3c(c2c1)CCCC3)c1cc(Cl)ccc1Cl	/	/	/	-2%	/	/
COc1ccc(-n2nc3cc(C)c(NC(=S)NC(=O)c4ccccc4C)cc3n2)cc1	?	1	-7	217%	5	1
CC12CCC(=O)N1C(C(=O)Nc1cccc(S(=O)(=O)N3CCCCCC3)c1)CS2 (stereo not drawn)	-7%	3	4	28µM*	-1	10
CCCn1c(SCC(=O)NC2CC2)nnc1-c1cccs1	?	3	1	-3%	1	-2
COc1ccc(S(=O)(=O)NCC(=O)N(CC(=O)NCC2CCCO2)c2c(C)cccc2C)cc1 (stereo not drawn)	0%	-74*	2	-3%	-1	0
C/C(=N/NC(=O)c1ccncc1)c1cc2ccc(O)cc2oc1=O	-2%	9	4	32µM*	28	-17
COc1ccc(NC(=O)Cn2cnc3c(nc4n3CCCCC4)c2=O)cc1Cl	/	/	/	0%	/	/
NS(=O)(=O)c1ccc(CCNCc2ccccc2OCc2ccc(Cl)cc2)cc1	10%	-71*	0	/	0	-5
COc1ccc(NC(=S)Nc2ccc3nccnc3c2)cc1	5%	2	-4	-3%	-3	22
COc1ccc(C(=O)c2c3ccc(C(F)(F)F)cc3[n+]([O-])n2CCCN)cc1	12%	?	-30	-6%	5	-16
